The results in this text go back to PubChem BioAssay AID463173 (ICCB-Longwood Screening Facility, Harvard Medical School, 2010).

Out of some 52,000 compounds screened, about 4,300 (8.3%) were called active. The sample holds actives, similar compounds and a random draw of the others, so the mix is not that of the screen. Cut-off read from the data, not from the text of the source: active = survival mostly below about 52% (no sharp cut-off); inactive = mostly above about 56%.

The subject of this experiment is DeltatarO mutant. Nature of the experiment: growth inhibition of S. aureus wild type versus tarO mutant, primary screen, teichoic acid synthesis inhibitors, RN4220, OD600 (AID 463173). To be noted: OD600, 18 h, active compounds read low, screened at 18.75 µg/mL (by protocol).
In the case of `Cc1ccc(-c2nnc(NC3CCCC3)s2)cc1`, the survival was 76% (inactive).

Consider `Cc1ccc(NC(=O)Nc2ccc3nc(N4CCN(C)CC4)cc(C)c3c2)cc1F`, for which the survival was 96% (inactive).

On to `COc1ccc(S(=O)(=O)NCc2ccc3c(c2)CCN3C(=O)c2ccc(C)cc2)cc1Cl`, for which the survival was 112% (inactive).

With `COc1ccc(NC(=O)c2oc3c(c2C)-c2nn(Cc4ccccc4Cl)cc2CC3)cc1OC`, the survival is 53% (active).

Turning to `O=C(Nc1cnn(Cc2ccc(Cl)cc2Cl)c1)c1noc2c1CCc1ccccc1-2`, the survival was 47% (active).

Consider `O=C(NC1CC1)C1CCN(C(=O)c2ccc(Cl)cc2)CC1`, for which the survival was 86% (inactive).

As to `Cc1ccc(NC(=O)c2oc3ccc(S(=O)(=O)N4CCCCC4)cc3c2C)c(C)c1`, the survival is 79% (inactive).

As to `NNC(=O)CNC(=O)c1cccs1`, the survival is 79% (inactive).

For `Cc1cc(-n2c(C)nc3ccccc3c2=O)ccc1NC(=O)c1ccc([N+](=O)[O-])cc1`, the survival is 83% (inactive).

Regarding `O=c1oc2ccccc2cc1-c1cn2cc(Cc3ccc(Cl)cc3)sc2n1`, the survival is 84% (inactive).

On to `COCCNC(=O)c1cnc2sc(N3CCC(C)CC3)nn2c1=O`, for which the survival is 86% (inactive).

In the case of `O=C(CSc1cn(CC(=O)N2CCCCCC2)c2ccccc12)Nc1ccccc1F`, the survival is 77% (inactive).

As for `CCOC(=O)CN1C(C(=O)c2ccccc2)=C(OC(=O)C(C)(C)C)c2ccccc2S1(=O)=O`, the survival is 58% (inactive).

As to `O=C(c1cnc(N2CCOCC2)c2ccccc12)N1CCN(c2ccccc2F)CC1`, the survival was 71% (inactive).

Regarding `CCc1ccc(NC(=O)CC2C(=O)N(c3cccc(C)c3)C(=O)N2Cc2cccs2)cc1` (centres undefined), the survival was 20% (active).

In the case of `O=C(CN1C(=O)C2CCCCN2c2ccc(C(=O)N3CCCC3)cc21)NCc1cccc(F)c1` (centres undefined), the survival was 66% (inactive).

For `COc1ccc(C2C=C(c3ccccc3)Nc3nc(NS(=O)(=O)c4ccc(C)cc4)nn32)cc1` (centres undefined), the survival is 55% (inactive).

`Cc1ccc(CN2C(=O)C3(c4ccccc42)N(c2cccc(F)c2)C(=O)CS3(=O)=O)cc1` (centres undefined): the survival is 75% (inactive).

`CN(C)CCNC(=O)Cn1nc(N2CCN(c3ccccc3)CC2)ccc1=O`: the survival was 86% (inactive).

On to `CCc1ccc(N(CC)C(=O)Cn2nc(Cc3cccnc3)c3ccccc3c2=O)cc1`, for which the survival is 81% (inactive).

With `O=C(c1ccccc1Cl)N1CCN(CCc2ccccn2)CC1`, the survival is 52% (inactive).

For the compound `Cc1nn(CCC(=O)NCc2ccc(Cl)cc2)c(=O)c2nn(-c3ccccc3)c(C)c12`, the survival is 0% (active).

In the case of `Cc1cc(C)c2oc(C(=O)Nc3c(C(=O)Nc4ccccc4)oc4ccccc34)cc(=O)c2c1`, the survival was 51% (active).

On to `COc1cccc(NC(=O)C(=O)NCC(c2ccc3c(c2)OCO3)N2CCOCC2)c1` (centres undefined), for which the survival was 49% (inactive).

With `CN(C)CCNC(=O)c1ccc(Cn2c(SCc3ccc(F)cc3)nc3cccnc32)cc1`, the survival was 131% (inactive).

In the case of `Cc1ccc(CNC(=O)CCCCCn2c(=O)c3sccc3n(CC(=O)N3CCCCC3C)c2=O)cc1` (centres undefined), the survival was 48% (active).

`CCOC(=O)CSc1nc(-c2ccccc2)cc(C(F)(F)F)c1C#N`: the survival is 70% (inactive).

For the compound `COc1cccc(CNC(=O)CSC2=Nc3ccccc3C3=NC(C(C)C)C(=O)N23)c1` (centres undefined), the survival is 69% (inactive).

In the case of `COc1ccc(-c2nn(-c3ccccc3)cc2C2NC(=O)NC(C)=C2C(=O)OC(C)C)cc1Cl` (centres undefined), the survival is 106% (inactive).

Take `CCCCn1cc(S(=O)(=O)c2ccc(Cl)cc2)c(=O)c2cc(F)c(N3CCCC(C)C3)cc21` (centres undefined): the survival is 117% (inactive).

Regarding `Cc1ccc2c(CC(=O)N(Cc3ccc(Cl)cc3)Cc3ccco3)coc2c1`, the survival is 99% (inactive).

As to `FC(F)(F)COc1nc(OCC(F)(F)F)nc(N(c2ccccc2)c2ccccc2)n1`, the survival is 71% (inactive).

Take `Cc1ccc(-c2cn3c(n2)sc2cc(C(=O)NCCCN4CCCCCC4)ccc23)cc1`: the survival is -4% (active).

On to `CCCOc1ccc(C(=O)NCC2OCCc3ccccc32)cc1` (centres undefined), for which the survival was 49% (inactive).

With `COC(=O)c1ccccc1NC(=O)CCC(=O)N1CC(C)Sc2ccccc21` (centres undefined), the survival is 42% (active).

As for `CCOC(=O)c1ccc2nc(C)cc(Nc3cccc(C(=O)O)c3)c2c1`, the survival was 173% (inactive).

Take `CCc1ccc(NC(=O)CSc2ccccn2)cc1`: the survival is 89% (inactive).

On to `COC(=O)c1cc2sccc2n1Cc1ccc(F)cc1Cl`, for which the survival is 65% (inactive).

As for `CC(=O)NCCNC(=O)c1ccc2c(=O)n(CCc3ccccc3)c(=O)[nH]c2c1`, the survival is 83% (inactive).

As to `COc1cc(C(=O)NCC(c2cccnc2)N2CCc3ccccc3C2)cc(OC)c1OC` (centres undefined), the survival was 76% (inactive).

Consider `CCOc1ccc(NC(=O)c2nc(S(=O)(=O)Cc3ccccc3F)ncc2Cl)cc1`, for which the survival was 11% (active).

For the compound `CCOC(=O)c1c(NC(C)=O)sc2c(NC(C)=O)cccc12`, the survival was 69% (inactive).

Regarding `COCCNc1c(-c2ccc(N)cc2)nc2ccc(C)cn12`, the survival was 65% (inactive).

For `CCn1c2ccccc2c2cc(CN3CCN(Cc4cc(OC)c(O)c(OC)c4)CC3)ccc21`, the survival was 43% (active).

In the case of `CCOc1ccc(NC(=O)CCS(=O)(=O)c2ccc3nc(C)sc3c2)cc1`, the survival is 55% (inactive).

For the compound `Cn1c(=O)c2cc(C(=O)NCCCN3CCN(c4ccc(F)cc4)CC3)sc2c2ccccc21`, the survival is 70% (inactive).

For `CCCN(C(=O)c1cn(CC(C)C)c(=O)c2cc(OC)c(OC)cc12)c1cccc(C)c1`, the survival was 152% (inactive).

Regarding `CCn1c(C)c(C)c2cc(C(=O)NCc3ccc(OC)cc3OC)ccc21`, the survival is 70% (inactive).

On to `N#Cc1nc(-c2ccc(COc3ccc(Cl)cc3)o2)oc1N1CCC(C(N)=O)CC1`, for which the survival was 34% (active).

Turning to `Cc1ccc(CSc2nc3c([nH]c4ccccc43)c(=O)n2C)cc1`, the survival was 94% (inactive).

For the compound `O=C(/C=C/c1ccco1)ON1C(=O)c2ccccc2C1=O`, the survival is 91% (inactive).

On to `CCOc1cc(CNc2ccc(O)cc2)cc(Cl)c1OCc1ccccc1`, for which the survival is 1% (active).

Take `O=C(NCCn1cc(SCc2ccc(C(F)(F)F)cc2)c2ccccc21)c1ccccc1F`: the survival was 36% (active).

On to `CCOC(=O)c1c(C)n(-c2ccccc2)c2ccc(OC(=O)c3ccccc3NC(=O)C(C)(C)C)cc12`, for which the survival is 55% (inactive).

Regarding `COc1cc(-c2noc(-c3ccc(NCc4ccco4)c([N+](=O)[O-])c3)n2)cc(OC)c1OC`, the survival is 49% (active).

Regarding `Cc1nnc(Nc2ccc(C(=O)O)cc2)[nH]c1=O`, the survival is 108% (inactive).

For the compound `CCCC12CN3CC(C)(CN(C1)C3c1ccc(CC)cc1)C2=O` (centres undefined), the survival was 87% (inactive).

In the case of `O=C(c1cccnc1)N1CCN(CCN2C(=O)C3C4C=CC(C4)C3C2=O)CC1` (centres undefined), the survival was 89% (inactive).

Regarding `CCOc1cccc(C(=O)N2CCC(c3nc4ccccc4s3)CC2)c1`, the survival is 75% (inactive).
